The full ranking holds about 33,000 sequences; the median of “E-score (-0.5 to 0.5)” is about -0.016, and the highest 2% start at about 0.32. For the sample, the highest values were picked, then their nearest neighbours and some sequences at random.
Biological target: T1, Stp1 (UniProt B3LFK1)
T1 sequence: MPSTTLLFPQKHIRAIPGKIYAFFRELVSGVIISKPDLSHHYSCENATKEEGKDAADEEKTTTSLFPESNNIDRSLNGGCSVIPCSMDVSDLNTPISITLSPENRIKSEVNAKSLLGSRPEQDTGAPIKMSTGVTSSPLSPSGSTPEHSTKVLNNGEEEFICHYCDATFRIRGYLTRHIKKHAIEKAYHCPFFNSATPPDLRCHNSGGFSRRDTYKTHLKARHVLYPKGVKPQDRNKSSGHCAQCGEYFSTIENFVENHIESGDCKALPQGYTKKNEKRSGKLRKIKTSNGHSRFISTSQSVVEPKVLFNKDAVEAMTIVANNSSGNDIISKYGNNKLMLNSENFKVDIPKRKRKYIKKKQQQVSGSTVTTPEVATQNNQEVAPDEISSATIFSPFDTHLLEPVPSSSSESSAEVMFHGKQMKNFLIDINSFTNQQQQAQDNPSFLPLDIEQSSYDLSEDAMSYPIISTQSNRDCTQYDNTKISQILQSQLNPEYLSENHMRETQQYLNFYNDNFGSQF
Experiment: PBM E-score (8-mer binding enrichment) (E-score (-0.5 to 0.5)); higher = stronger / more preferred TF binding
Settings: protein concentration: 200 nM; construct: GST-full length
Method: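 Universal 'all 10-mer' protein binding microarrays (Agilent AMADID 015681) probed with GST-tagged S. cerevisiae TFs (full-length or DBD) made by in vitro transcription/translation (PURExpress), about 100-200 nM. Bound TF was detected with fluorescent anti-GST. Each ungapped 8-mer (which stands for itself and its reverse complement) is scored by the PBM enrichment score (E-score), a modified Wilcoxon-Mann-Whitney statistic from -0.5 to +0.5, computed with the Universal PBM Analysis Suite. Scale: above 0.35 generally sequence-specific binding.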

Row | Sequence | PBM E-score
1 | CGAGGCAC | 0.384
2 | GCGACTGA | -0.227
3 | AATATACG | 0.017
4 | GGGCGTTA | 0.206
5 | ACGAGGCA | 0.37
6 | CGCCGTTC | 0.464
7 | CCTCTCTA | -0.212
8 | CTTTTCGA | 0.174
9 | TCGGCAGA | -0.0589
10 | CCTACATC | -0.191
11 | ATACGGAA | 0.268
12 | CCACGGCG | 0.478
13 | CAGCGCTA | 0.0165
14 | GGCGGCTA | 0.207
15 | CGCGGAGA | 0.109
16 | CTAGTGCC | 0.301
17 | AATGTAGC | -0.0806
18 | AACGGCTA | 0.372
19 | ATGAAGAC | 0.0861
20 | GCTTCGCC | -0.0679
21 | CCGCACAA | 0.285
22 | CCGAAATA | 0.0974
23 | ACGTAGTA | 0.103
24 | CAACCATG | -0.0314
25 | CCATTGCC | 0.0367

Row | Sequence | PBM E-score
26 | GCCGCGAA | 0.159
27 | GGTTTGAA | 0.0901
28 | ATACTCAG | 0.06
29 | TCTCCGCA | -0.0488
30 | GACAATGA | -0.247
31 | AGGCGATA | 0.0637
32 | AAAGCCGG | 0.135
33 | CTCAGGTC | -0.196
34 | TGTGCCAA | 0.117
35 | TGTGCAAA | -0.111
36 | ATGCGCCG | 0.413
37 | CGCTTGGC | 0.0526
38 | CAGCATCA | 0.0143
39 | CTAACGGC | 0.313
40 | GGGCGGAA | -0.0696
41 | ATCGCCTC | 0.356
42 | CAATGCCG | 0.374
43 | GAGGCCCC | -0.125
44 | CGGCACAC | 0.381
45 | AACGGCTG | 0.0994
46 | AGCATTAA | -0.0764
47 | CATAGGGC | 0.152
48 | GAAGGTAC | -0.11
49 | AAATAAAC | 0.218
50 | CCGGCGAC | -0.167

Row | Sequence | PBM E-score
51 | CTGCCGCC | 0.226
52 | GTGAGGCA | 0.367
53 | ACCGCATA | 0.0344
54 | GAGTGCGA | -0.046
55 | CATATCTC | -0.0779
56 | ACCGCCTC | -0.0359
57 | CGATGCCA | 0.105
58 | CTTCTAGC | -0.0527
59 | CGCTAAAG | 0.0823
60 | CCAACATC | -0.127
61 | AACTGCCC | -0.192
62 | CCCGCACC | -0.149
63 | ACTTTTTA | 0.157
64 | AGATCCAA | 0.0566
65 | GGTTTATA | 0.0512
66 | ACGTATGC | 0.00677
67 | AGCCGCCC | 0.11
68 | AAACGGTC | 0.0651
69 | ACCAGAGC | -0.0074
70 | ACGCACCG | 0.0649
71 | AGTGCGGG | -0.0896
72 | ACAGGGTA | -0.125
73 | AACCTCTA | -0.104
74 | AACAAATT | 0.232
75 | ATCGGCAT | 0.238

Row | Sequence | PBM E-score
76 | AGACAACG | 0.0214
77 | ACCGTGCT | -0.133
78 | GCGATCAA | -0.0307
79 | TCTCAACA | 0.0271
80 | CAAGGCGG | 0.101
81 | AGTATATA | 0.363
82 | CGCCTTGC | 0.35
83 | GCGCCGAA | 0.389
84 | AAGTGTGC | 0.122
85 | CACTCGGC | 0.28
86 | AAAGCACG | 0.0591
87 | ACGGCGAA | 0.465
88 | GTGCCGGA | 0.175
89 | CACAGCCC | -0.172
90 | CAACCTTG | 0.0792
91 | AGGATATG | 0.0335
92 | TCGGCGCA | 0.243
93 | CGAACGTA | -0.0114
94 | TCGTGCAA | 0.288
95 | AAGCGCTG | -0.0462
96 | CTATATTA | 0.177
97 | AATCCTGT | -0.037
98 | ACACACGT | 0.0897
99 | AGCCGTTC | 0.424
100 | GGTGGCAC | 0.147

Row | Sequence | PBM E-score
101 | ACCGCTCC | -0.223
102 | ATAGTGAG | -0.0378
103 | CAGGCGCC | 0.286
104 | CGGCTCCA | 0.425
105 | CAAGCCCG | -0.0901
106 | ATGGAGGC | -0.236
107 | AAGGCAAC | 0.274
108 | CCGGCTTC | -0.0259
109 | CTAGAAAA | -0.0127
110 | GAAAGACC | -0.321
111 | GTCCTGTA | -0.121
112 | CCGCCGTC | 0.255
113 | CACCGTAG | -0.0209
114 | CAGCGGCC | -0.111
115 | CGTGCGGC | 0.476
116 | GCATGAGA | 0.151
117 | ATGACGCC | 0.2
118 | AATGGCGT | 0.161
119 | ACTACGGC | 0.359
120 | AAAAGAAG | 0.19
121 | ATGTGCCC | 0.0678
122 | GGATGAGA | -0.157
123 | AGAGGCGA | 0.135
124 | AACTCAGA | 0.183
125 | CGGCGCAC | 0.409

Row | Sequence | PBM E-score
126 | AAAGAACA | -0.0165
127 | CTCTGGTA | -0.177
128 | CAAGTCGG | -0.0998
129 | ACGGCTCT | 0.454
130 | CATAGTCA | -0.195
131 | GCCGCTTA | 0.39
132 | GAAGGTGA | 0.0707
133 | GGGGGCAC | -0.266
134 | GAGGCGAA | 0.206
135 | GGCATCGA | 0.327
136 | AATTCTGA | 0.131
137 | ACGGCCGA | 0.191
138 | CAAGACCC | -0.272
139 | AGCGGGGC | 0.0451
140 | CCGCGGGC | 0.215
141 | ACGCCGAC | 0.204
142 | CTCCGTAC | 0.184
143 | ACTAACAT | 0.0936
144 | GGCGGGCA | 0.0418
145 | CATACGGC | 0.472
146 | GCCGCCTA | 0.185
147 | ATACACTG | 0.0725
148 | CGCCGCAC | 0.478
149 | AGGACTGC | -0.256
150 | GGAGTACA | -0.00077

Row | Sequence | PBM E-score
151 | ACGAGGGA | -0.0556
152 | AATAAGCC | 0.0484
153 | GTCGTCAC | -0.0794
154 | GGGCGCCC | 0.255
155 | CTGGGAAC | 0.0375
156 | GGAAACTA | -0.133
157 | CACGTAGG | -0.104
158 | GCTCGAAC | -0.0559
159 | AGTGCGGA | 0.224
160 | AGCGGAAC | -0.0267
161 | CGGACGGC | 0.442
162 | GAGAGCCC | -0.302
163 | TGCGGCAA | 0.412
164 | ACGGCTAA | 0.377
165 | GGACTACC | -0.286
166 | AGAGGGCG | 0.307
167 | AGGCGCCG | 0.462
168 | CCACTGGA | -0.241
169 | CACGGCCC | 0.337
170 | ACGGCTAC | 0.407
171 | ATTTATTA | 0.324
172 | TACCGTAA | 0.0576
173 | AGTTGAGG | -0.0375
174 | ACGAGGCT | 0.323
175 | GGGCTAGA | -0.142

Source: the supplement of paper PMC3334620
